Test results as given in PubChem BioAssay (NCI).
About 83,000 compounds went through this panel and 20% of them were active in at least one assay; those are over-represented in the sample as a whole.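 Results are percent growth after 48 hours of single-concentration exposure. 100 means growth as in untreated cells, lower positive values show inhibition; negative values down to -100 show cell death.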 Calls of active or inactive are those of the source. Rule for the calls: active = growth percent below 10; inactive = the rest.

Tests used:
Experiment in all cases: NCI-60 one-dose screen, 48 h (100 = growth as untreated, 0 = no growth, -100 = all killed)
Conditions in all cases: 10 µM
HCT-15 colon = test system: HCT-15 colon
HT29 colon = test system: HT29 colon
SNB-75 CNS = test system: SNB-75 CNS
SNB-19 CNS = test system: SNB-19 CNS
U251 CNS = test system: U251 CNS
PC-3 prostate = test system: PC-3 prostate
SK-MEL-5 melanoma = test system: SK-MEL-5 melanoma
UACC-62 melanoma = test system: UACC-62 melanoma
LOX IMVI melanoma = test system: LOX IMVI melanoma
SK-MEL-28 melanoma = test system: SK-MEL-28 melanoma

Measured: growth

O=C(c1ccc(Cl)cc1)C1[C@H](c2ccccc2Br)[C@@H](c2ccccc2)NC12C(=O)Nc1ccc(Br)cc12 (stereo not given in full)
active: HCT-15 colon 9.81% | HT29 colon -36% | U251 CNS -29.1% | PC-3 prostate 6.63% | LOX IMVI melanoma -100%
inactive: SNB-75 CNS 31.9% | SNB-19 CNS 36.2% | SK-MEL-5 melanoma 14.4% | UACC-62 melanoma 19.6% | SK-MEL-28 melanoma 43.8%

O=c1[nH]c2ccc(Cl)cc2cc1CSc1ccc(Nc2nccc(-c3ccc(Cl)cc3)n2)cc1
inactive: HCT-15 colon 16.3% | HT29 colon 44.9% | SNB-75 CNS 101% | SNB-19 CNS 77.5% | U251 CNS 21% | PC-3 prostate 34.4% | SK-MEL-5 melanoma 97% | UACC-62 melanoma 100% | LOX IMVI melanoma 35.8% | SK-MEL-28 melanoma 98.7%

CCCCSc1nc(Nc2ccc(/C(C)=N/NC(N)=S)cc2)c(C#N)c(-c2ccc(OC)cc2)n1
active: LOX IMVI melanoma -10.1%
inactive: HCT-15 colon 75.9% | HT29 colon 86.7% | SNB-75 CNS 37.7% | SNB-19 CNS 63.8% | U251 CNS 22.8% | PC-3 prostate 85.2% | SK-MEL-5 melanoma 46.2% | UACC-62 melanoma 44.7% | SK-MEL-28 melanoma 90.5%

COC(=O)CC1CC1C1Cc2c(nc(N(C)S(C)(=O)=O)nc2C(C)C)-c2ccc(F)cc21 (stereo not given)
inactive: HCT-15 colon 58.7% | HT29 colon 66.9% | SNB-75 CNS 92.3% | SNB-19 CNS 91.2% | U251 CNS 84.9% | PC-3 prostate 33.9% | SK-MEL-5 melanoma 57.2% | UACC-62 melanoma 56.5% | LOX IMVI melanoma 79.1% | SK-MEL-28 melanoma 104%

COc1cccc(/C=N/NC(=O)c2ccc3nc(-c4ccc(Cl)cc4)[nH]c3c2)c1O
active: HCT-15 colon 4.8% | HT29 colon -79.7% | SNB-75 CNS -81.8% | SNB-19 CNS -98.6% | U251 CNS -90.8% | PC-3 prostate -55.1% | SK-MEL-5 melanoma -98% | UACC-62 melanoma -92% | LOX IMVI melanoma -97.2% | SK-MEL-28 melanoma -98.3%

COc1ccccc1C(=O)NNC(=O)CSc1nc2c(c(=O)[nH]1)CCCC2
inactive: HCT-15 colon 110% | HT29 colon 113% | SNB-75 CNS 99.3% | SNB-19 CNS 101% | U251 CNS 104% | PC-3 prostate 83.4% | SK-MEL-5 melanoma 99.3% | UACC-62 melanoma 95.2% | LOX IMVI melanoma 96.9% | SK-MEL-28 melanoma 110%

NS(=O)(=O)c1ccc(NC(=O)CSc2ccc(-c3ccccc3)nn2)c(Br)c1
inactive: HCT-15 colon 86.7% | HT29 colon 99.2% | SNB-75 CNS 14.2% | SNB-19 CNS 42.9% | U251 CNS 17.8% | PC-3 prostate 51.9% | SK-MEL-5 melanoma 85.7% | UACC-62 melanoma 59.2% | LOX IMVI melanoma 42.6% | SK-MEL-28 melanoma 94.7%

CC(=O)Nc1ccc(-c2cn(-c3cccc(C(=O)Nc4cccc(OC(F)(F)F)c4)c3)nn2)cn1
inactive: HCT-15 colon 87.3% | HT29 colon 96.9% | SNB-75 CNS 118% | SNB-19 CNS 113% | U251 CNS 73.6% | PC-3 prostate 85.3% | SK-MEL-5 melanoma 97% | UACC-62 melanoma 73.5% | LOX IMVI melanoma 88.6% | SK-MEL-28 melanoma 92.8%

C=C(c1ccc(OC)c(N)c1)c1cc(C)nc2ccccc12
inactive: SNB-75 CNS 21.4% | SNB-19 CNS 10.3% | PC-3 prostate 31.2% | UACC-62 melanoma 24.1% | LOX IMVI melanoma 10.3% | SK-MEL-28 melanoma 62.4%
active: HCT-15 colon 3.55% | HT29 colon -20.8% | U251 CNS 7.35% | SK-MEL-5 melanoma -55%

CN1CCN(Cc2ccc(C(=O)Nc3cccc(Nc4ccc5cc(O)ccc5n4)c3)cc2C(F)(F)F)CC1
active: HCT-15 colon -81% | HT29 colon -49.4% | SNB-75 CNS -11.4% | SNB-19 CNS -54% | U251 CNS -65% | PC-3 prostate -22.9% | SK-MEL-5 melanoma -99.7% | UACC-62 melanoma -90.1% | LOX IMVI melanoma -93.5% | SK-MEL-28 melanoma -91.9%

O=C1Nc2cc(Cl)ccc2/C1=C/c1cccc(OCc2ccccc2)c1
inactive: SNB-75 CNS 16.8%
active: HCT-15 colon -24.8% | HT29 colon -43.8% | SNB-19 CNS 0.636% | U251 CNS -64.6% | PC-3 prostate 6.84% | SK-MEL-5 melanoma -98% | UACC-62 melanoma -32.6% | LOX IMVI melanoma -82.6% | SK-MEL-28 melanoma 4.09%

O=S(=O)(Nc1ncccn1)c1ccc(-n2c(-c3ccccc3)nc(-c3ccccc3)c2-c2ccccc2)cc1
inactive: HCT-15 colon 80.7% | HT29 colon 105% | SNB-75 CNS 77.2% | SNB-19 CNS 82.3% | U251 CNS 81.5% | PC-3 prostate 67.8% | SK-MEL-5 melanoma 76.1% | UACC-62 melanoma 83.7% | LOX IMVI melanoma 85.7% | SK-MEL-28 melanoma 105%

O=c1[nH]c2ccccc2cc1CSc1ccc(Nc2nccc(-c3ccc4ccccc4c3)n2)cc1
inactive: HCT-15 colon 30.6% | HT29 colon 49.9% | SNB-75 CNS 111% | SNB-19 CNS 71.2% | U251 CNS 20% | SK-MEL-5 melanoma 77% | UACC-62 melanoma 95.7% | SK-MEL-28 melanoma 65.7%
active: PC-3 prostate 1.09% | LOX IMVI melanoma 3.77%

CCOC(=O)C1NN(c2ccc(S(N)(=O)=O)cc2)c2nc3nc(-c4cccs4)cc(-c4cccs4)c3c(=O)n21 (stereo not given)
inactive: HCT-15 colon 88.5% | HT29 colon 73.9% | SNB-75 CNS 66.8% | SNB-19 CNS 96.4% | U251 CNS 84.5% | PC-3 prostate 80% | SK-MEL-5 melanoma 75.5% | UACC-62 melanoma 74.8% | LOX IMVI melanoma 80.7% | SK-MEL-28 melanoma 73.1%

COc1ccc2[nH]cc(/C=N/Nc3ccc(Br)cn3)c2c1
active: HCT-15 colon 6.98% | LOX IMVI melanoma 7.7%
inactive: HT29 colon 23.3% | SNB-75 CNS 43.7% | SNB-19 CNS 51.2% | U251 CNS 20.1% | PC-3 prostate 23% | SK-MEL-5 melanoma 21.9% | UACC-62 melanoma 51.3% | SK-MEL-28 melanoma 61.5%

O=C(NO)c1ccc(CNc2nc(-c3ccccc3)c3ccccc3n2)cc1
inactive: SNB-75 CNS 29% | PC-3 prostate 16.7%
active: HCT-15 colon -6.55% | HT29 colon 4.73% | SNB-19 CNS -8.9% | U251 CNS -37.7% | SK-MEL-5 melanoma -87.8% | UACC-62 melanoma -87.2% | LOX IMVI melanoma -96.9% | SK-MEL-28 melanoma -2.7%

N#Cc1c(NC(=O)c2cccc(C(F)(F)F)c2)sc2c1CCC(O)=C2
inactive: HCT-15 colon 20.6% | HT29 colon 80.4% | SNB-75 CNS 46.7% | SNB-19 CNS 42.4% | U251 CNS 39.7% | PC-3 prostate 39% | UACC-62 melanoma 11.5% | LOX IMVI melanoma 33.9% | SK-MEL-28 melanoma 33.9%
active: SK-MEL-5 melanoma -38.3%

CN(C)c1ccc(/C=C/C(=O)c2ccc(NC(=O)CN3C(=O)NC(C)(c4ccccc4)C3=O)cc2)cc1 (stereo not given)
inactive: HCT-15 colon 26.9% | HT29 colon 19.5% | SNB-75 CNS 80.6% | SNB-19 CNS 70.5% | U251 CNS 46% | PC-3 prostate 43.3% | SK-MEL-5 melanoma 23.2% | UACC-62 melanoma 46.6% | LOX IMVI melanoma 41.4% | SK-MEL-28 melanoma 70.7%

CN1C(=O)/C(=C/c2ccc3ncsc3c2)NC1=NC12CC3CC(CC(O)(C3)C1)C2
inactive: SNB-75 CNS 25.9% | SNB-19 CNS 16.3% | U251 CNS 16.4% | PC-3 prostate 16.8%
active: HCT-15 colon -7.12% | HT29 colon 3.87% | SK-MEL-5 melanoma -90.7% | UACC-62 melanoma -7.72% | LOX IMVI melanoma -52.8% | SK-MEL-28 melanoma -18.4%

N#Cc1c(NC(=O)c2ccc(C(F)(F)F)cc2)sc2c1CCC(O)=C2
active: HCT-15 colon 9.23% | SNB-75 CNS -3.93% | SK-MEL-5 melanoma -28.8%
inactive: HT29 colon 38.2% | SNB-19 CNS 55.9% | U251 CNS 28.2% | PC-3 prostate 49.2% | UACC-62 melanoma 13.8% | LOX IMVI melanoma 23.9% | SK-MEL-28 melanoma 41.6%

CNC(=O)c1cccc(N2CCc3c2ccc(NC(=O)Nc2ccc(N4CCN(C)CC4)c(C(F)(F)F)c2)c3F)c1
active: HCT-15 colon -89.8% | HT29 colon -88.3% | SNB-75 CNS 7.71% | SNB-19 CNS -84.7% | U251 CNS -92.1% | PC-3 prostate -51.8% | SK-MEL-5 melanoma -100% | LOX IMVI melanoma -100% | SK-MEL-28 melanoma -93.5%
inactive: UACC-62 melanoma 88.9%

O=C1CCC(N2Cc3cc(NC(=O)COc4ccccc4)ccc3C2=O)C(=O)N1 (stereo not given)
inactive: HCT-15 colon 25.4% | HT29 colon 79.5% | SNB-75 CNS 46.4% | SNB-19 CNS 66.7% | U251 CNS 86.8% | PC-3 prostate 37.7% | SK-MEL-5 melanoma 74.2% | UACC-62 melanoma 84.4% | LOX IMVI melanoma 108% | SK-MEL-28 melanoma 95.9%

Nc1nc(-c2ccccc2)cs1
inactive: HCT-15 colon 23.7% | HT29 colon 78.6% | SNB-75 CNS 59.2% | SNB-19 CNS 77% | U251 CNS 28.3% | PC-3 prostate 25.1% | SK-MEL-5 melanoma 59.1% | UACC-62 melanoma 53.4% | LOX IMVI melanoma 22% | SK-MEL-28 melanoma 87.9%

CN1CCCN(Cc2ccc(C(=O)Nc3cccc(Nc4ccc5cc(O)ccc5n4)c3)cc2C(F)(F)F)CC1
inactive: HCT-15 colon 14.6% | HT29 colon 27.8% | SNB-75 CNS 32.2% | SNB-19 CNS 81.1% | U251 CNS 33.7% | PC-3 prostate 51.3% | SK-MEL-5 melanoma 32.4% | UACC-62 melanoma 88.1%
active: LOX IMVI melanoma -100% | SK-MEL-28 melanoma -67.9%

Cc1ccc(/C=C(\C#N)n2nnc3c(F)cccc32)cc1
inactive: HCT-15 colon 12.2% | SNB-75 CNS 17.9% | SNB-19 CNS 23.6% | PC-3 prostate 24.7% | UACC-62 melanoma 36.8% | SK-MEL-28 melanoma 28.8%
active: HT29 colon 2.75% | U251 CNS -26.1% | SK-MEL-5 melanoma -23.5% | LOX IMVI melanoma -9.47%

CCOc1ccc(/C=N/NC(=O)Cn2nc(Cc3ccc([N+](=O)[O-])cc3)c3onc(C)c3c2=O)cc1
inactive: HCT-15 colon 33.7% | HT29 colon 34.6% | PC-3 prostate 23.1% | SK-MEL-5 melanoma 27.7% | UACC-62 melanoma 49.9% | SK-MEL-28 melanoma 49.7%
active: SNB-75 CNS 6.05% | SNB-19 CNS -6.58% | U251 CNS -66% | LOX IMVI melanoma -63.5%
